Results as given in PubChem BioAssay (NCATS).
Results filed as inconclusive are left out. The source made the active and inactive calls. The call rests on the fitted dose curve; in most records, active means well fitted curve in the direction sought with a large enough effect; inconclusive means small, poorly fitted or top-dose-only effect, or another doubt; inactive means no such curve, though single readings can be large; an effect the other way counts as inactive or inconclusive.

Key:
[1] = 10-beta competent E. coli microbial cell viability qHTS against the NCATS CANVASS Library (AID 1347376); further: series mostly up to about 46 µM
Outline: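 Bacterial suspension diluted to 0.2 OD was dosed with compounds, 11-point series, then held overnight at 37C. BacTiter-Glo reagent was added, and after 20 min at room temperature ATP-dependent luminescence was measured.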

[2] = DH5-alpha competent E. coli microbial cell viability qHTS against the NCATS CANVASS Library (AID 1347377)
Outline: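 Bacteria were dispensed at 0.2 OD, then compounds were pin-transferred. Plates were incubated overnight at 37C, after which BacTiter-Glo was added and luminescence measured 20 min later.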

[3] = qHTS for H2AX Agonists against the NCATS CANVASS Library (AID 1347378);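 further: phospho-H2AX S139 level in CHO-K1 lysates by TR-FRET emission ratio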
Outline: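 CHO-K1, 1000 cells/well, o/n 37C; cpd several conc, 3 hr 37C, 0.76% DMSO; lyse 30 min RT; cryptate anti-pH2AX(S139) + d2 anti-H2AX, 24 hr RT; HTRF 665/620.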

[4] = qHTS for Inflammasome Signaling Inhibitors: IL-1-beta AlphaLISA screen against the NCATS CANVASS Library (AID 1347379); conditions: outcome: dose series up to 57.5 µM;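 further: human THP-1 cells primed with LPS then triggered with ATP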
Source text: (§1) Natural products and their derivatives continue to be wellsprings of nascent therapeutic potential. However, many laboratories have limited resources for biological evaluation, leaving their previously isolated or synthesized compounds largely or completely untested. To address this issue, the Canvass library of natural products was assembled (https://tripod.nih.gov/canvass), in collaboration with academic and industry researchers, for quantitative high-throughput screening (qHTS) across a diverse set of cell-based and biochemical assays. […] The library was formatted into 1536-well plates and evaluated in 50 qHTS (in an 11-pnt concentration series) bioassays with broad scope of disease-relevant mechanisms. The resulting data set from 50 different assays was then systematically analyzed to identify overall trends and specific natural products with interesting biological activities. […]
IL-1-beta qHTS protocol: Three microliters containing 3000 THP-1 cells were dispensed into the wells of solid, white, tissue culture treated Greiner 1,536-well plates. […] The AlphaLISA signal was read by a PerkinElmer EnVision plate reader with an ultrasensitive luminescence detector and 1536 Plate HTS AlphaScreen aperture (excitation of 680nm and emission of 615nm).

[5] = qHTS for Antimalaria activity screened against the NCATS CANVASS Library (AID 1347380);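 further: Plasmodium falciparum strain Dd2 asexual parasites grown in red blood cells; series mostly up to about 29 µM; nearly all actives have a fitted effect of over 40% in size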
Outline: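 Compounds are titrated over 11 concentrations onto Dd2 parasite cultures (0.3% parasitemia, 2.5% hematocrit). Growth over 72 h at 37C in low oxygen is measured as SYBR Green DNA fluorescence after lysis.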

[6] = Inflammasome Signaling qHTS Counterscreen: IL-1-beta AlphaLISA counterscreen against the NCATS CANVASS Library (AID 1347381);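 further: cell-free check with purified IL-1β in medium and no THP-1 cells; series mostly up to about 57 µM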
Source text: Natural products and their derivatives continue to be wellsprings of nascent therapeutic potential. However, many laboratories have limited resources for biological evaluation, leaving their previously isolated or synthesized compounds largely or completely untested. To address this issue, the Canvass library of natural products was assembled (https://tripod.nih.gov/canvass), in collaboration with academic and industry researchers, for quantitative high-throughput screening (qHTS) across a diverse set of cell-based and biochemical assays. The pure (>85% purity by liquid chromatography/mass spectrometry [LC/MS]) Canvass library of 346 natural products were submitted by 45 academic laboratories and companies around the world. We collected pure natural products to circumvent deconvolution and structure elucidation due to time and resource limitations. The library was formatted into 1536-well plates and evaluated in 50 qHTS (in an 11-pnt concentration series) bioassays with broad scope of disease-relevant mechanisms. The resulting data set from 50 different assays was then systematically analyzed to identify overall trends and specific natural products with interesting biological activities. […]
IL-1-beta-counterscreen qHTS protocol: 1. […] The AlphaLISA signal was read by the EnVision plate reader (PerkinElmer) using a 680 nm excitation and 615 nm emission filters.

[7] = Cytotoxicity qHTS for assessment of Hepg2 cells membrane integrity screened against the NCATS CANVASS Library (AID 1347387)
Outline: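 Cells were seeded at 2000 per well and left overnight to attach. Compounds were pin-transferred to give 0.59 nM - 46 uM in an 11-point series and incubated 5 hr at 37C. CytoTox-ONE reagent was added and, after 10 min at room temperature, fluorescence (ex 560, em 590 nm) was read.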

[8] = molecular target: Nuclear receptor subfamily 1 group I member 3 (Homo sapiens) (UniProt Q14994); test: qHTS for Constitutive Androstane Receptor (CAR) Agonist screened against the NCATS CANVASS Library (AID 1347373);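 further: every well also contained 1.5 µM PK11195 alongside the test compound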
Nuclear receptor subfamily 1 group I member 3 (Homo sapiens), sequence (Q14994 whole entry, looked up): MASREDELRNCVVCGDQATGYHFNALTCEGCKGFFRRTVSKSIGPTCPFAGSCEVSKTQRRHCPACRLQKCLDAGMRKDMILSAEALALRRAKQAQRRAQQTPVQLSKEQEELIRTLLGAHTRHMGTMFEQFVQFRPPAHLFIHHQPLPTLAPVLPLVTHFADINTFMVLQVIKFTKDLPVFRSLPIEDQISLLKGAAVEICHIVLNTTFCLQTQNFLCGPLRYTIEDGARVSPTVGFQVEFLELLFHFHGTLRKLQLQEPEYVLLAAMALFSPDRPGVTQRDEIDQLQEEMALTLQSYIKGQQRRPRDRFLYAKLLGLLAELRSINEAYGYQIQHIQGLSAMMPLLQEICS
Source text: as §1
Material: A double-stable (hCAR and CYP2B6-2.2kb) transfected cell line, derived from human hepatoma (HepG2) cells, was utilized for the duration of the quantitative high-throughput screens. […] A first readout of fluorescence signal was acquired via the ViewLux (PerkinElmer) plate reader using a FITC dichroic mirror, excitation 405/10 nm filter, and emission 540/25 nm filter; and using 65 light energy, 1 second exposure, and 2x binning settings. […]

[9] = qHTS for Hypoxia signaling pathway (HIF-1) antagonists against the NCATS CANVASS Library (AID 1347374);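 further: HRE-bla ME-180 cells stimulated with cobalt chloride to stabilize HIF-1alpha; series mostly up to about 38 µM; nearly all actives have a fitted effect of over 60% in size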
Outline: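 Antagonism scored as loss of CoCl2-driven (60 uM stock added) HRE beta-lactamase signal, read by CCF4 FRET at 460/530 nm. Compounds were tested in an 11-point series on ME-180 reporter cells for 17 hrs at 37C, with parallel CellTiter-Glo cytotoxicity.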

[10] = qHTS for Hypoxia signaling pathway (HIF-1) agonists against the NCATS CANVASS Library (AID 1347375)
Outline: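 Cells plated and rested 5 h, compounds pinned in DMSO across 11 concentrations, incubated 17 h at 37C, loaded with CCF4-AM for 2 h, fluorescence read at 460 and 530 nm, then CellTiter-Glo luminescence measured for viability and normalization.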

Measured: outcome

CC1=C2C(=O)O[C@@H](c3ccoc3)[C@]2(C)CCC1
not listed: [8] | [9] | [10]
inactive: all other assays above

C/C=C/C=C/C(CC(=O)O)Nc1ccc(C=O)cc1 (stereo unspecified)
not listed: [5]
inactive: all other assays above
